Screening data as filed in PubChem BioAssay.
Hits are enriched below; roughly 2.9% of the tested compounds scored in any of these assays.
B2AR ag: human beta-2 adrenergic receptor agonism by FAP; response, % (test concentration not listed); P07550; 340,000 tested, 0.43% active; Am2.2-beta2AR cells, FAP receptor internalization, flow cytometry;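 active = response above a set limit, near 3 SD of response in nonfluorescent compounds, cut at about 42% in these data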
MEKK2wt PB1 HTS: raises or lowers MEK5 binding to wildtype human MEKK2 PB1 domain | bead flow cytometry, Alexa488-MEK5 binding to MEKK2 WT; actives lie on both sides | binding response (% of control), % at 10 µM | Q9Y2U5 | AID 1531 | 290,000 tested, 1.1% active; in the data active = binding response below about 67% or above about 130%
MEKK2mut PB1 HTS: signal of MEK5 binding to mutant human MEKK2 PB1 domain; bead flow cytometry, Alexa488-MEK5 binding to MEKK2 mutant; percent response, % at 10 µM; 290,000 tested, 0.35% active; AID 1530; in the data active = percent response above about 24%, passing the limit was not always enough
MEKK3 PB1 HTS: raises or lowers MEK5 binding to the human MEKK3 PB1 domain | Q99759 | bead-based flow cytometry, Alexa488-MEK5 binding to MEKK3; actives lie on both sides; 0 = blocked by unlabeled MEK5, 100 = vehicle | binding response (% of control), % at 10 µM | 290,000 tested, 1.4% active;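 active = binding response more than 3 SD above or below the average of its plate-row segment, actives on both sides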;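 also: Alexa488 bead fluorescence after subtracting the streptavidin-only scavenger bead signal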
GRK2 aptamer HTS: human GRK2 inhibition via aptamer displacement; P25098; bead flow cytometry, FAM-aptamer displacement from GRK2; inhibition of aptamer binding, % at 10 µM; 330,000 tested, 0.59% active; AID 488847;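 active = inhibition of aptamer binding above 40%, roughly 3 SD of noise, on plates passing a quality check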;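 also: median bead fluorescence of bound FAM aptamer so fluorescent compounds give negative values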
Target sequence (P25098 whole entry, looked up): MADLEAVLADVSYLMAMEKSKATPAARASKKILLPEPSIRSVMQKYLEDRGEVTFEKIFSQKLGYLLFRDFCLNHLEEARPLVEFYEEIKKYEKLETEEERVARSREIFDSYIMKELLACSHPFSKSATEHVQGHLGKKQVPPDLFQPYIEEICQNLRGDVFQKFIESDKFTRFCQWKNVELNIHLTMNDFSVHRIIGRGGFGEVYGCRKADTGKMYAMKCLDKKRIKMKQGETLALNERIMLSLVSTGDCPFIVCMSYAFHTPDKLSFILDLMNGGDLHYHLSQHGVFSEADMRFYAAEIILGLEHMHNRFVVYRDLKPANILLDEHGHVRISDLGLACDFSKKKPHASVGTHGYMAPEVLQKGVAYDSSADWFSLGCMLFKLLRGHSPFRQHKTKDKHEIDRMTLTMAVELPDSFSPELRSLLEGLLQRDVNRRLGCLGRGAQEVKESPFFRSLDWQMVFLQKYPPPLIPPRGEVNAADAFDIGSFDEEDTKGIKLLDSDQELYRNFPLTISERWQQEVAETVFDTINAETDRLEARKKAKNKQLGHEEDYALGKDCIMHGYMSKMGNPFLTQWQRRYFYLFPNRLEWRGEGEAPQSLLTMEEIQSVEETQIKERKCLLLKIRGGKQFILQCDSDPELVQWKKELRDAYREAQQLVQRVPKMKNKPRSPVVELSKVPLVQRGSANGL
MEKK2wt confirm: raises or lowers MEK5 binding to wildtype human MEKK2, retest. 5,900 tested, 2.4% active. shares compounds with MEKK3 PB1 HTS. binding response (% of control), % at 10 µM. bead flow cytometry, Alexa488-MEK5 binding to MEKK2 WT; actives lie on both sides; in the data active = binding response below about 16% or above about 210%; inactive = in between
MEKK2mut-MEK5: signal of MEK5 binding to mutant human MEKK2, retest; bead flow cytometry, Alexa488-MEK5 binding to MEKK2 mutant; shares compounds with MEKK3 PB1 HTS; 5,900 tested, 2% active; percent response, % at 10 µM; in the data active = percent response mostly above about 71%, no sharp cut-off; inactive = mostly below about 38%;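 also: higher means compound restores mutant binding toward wildtype level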
MEKK3-MEK5 inh: MEKK3-MEK5 PB1 inhibition, single concentration confirmation. binding response (% of control), % at 10 µM. 5,900 tested, 1.8% active. bead flow cytometry, Alexa488-MEK5 binding to MEKK3; stronger effect = lower value. shares compounds with MEKK3 PB1 HTS. AID 1894;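 active = binding response below 72% of control, or above a set upper limit, though filed actives all read lower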;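 also: 100% = DMSO only wells and 0% = binding blocked by excess unlabeled MEK5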
Numbers without * were called inactive; [ ] = remark or other dose.

Screening O=C(CN(Cc1ccc(Cl)cc1)C(=O)c1csnn1)NCc1ccccc1 returned B2AR ag -4, MEKK2wt PB1 HTS 103, MEKK2mut PB1 HTS -1, MEKK3 PB1 HTS 102 and GRK2 aptamer HTS 0.
N=C1/C(=C\c2coc3ccccc3c2=O)C(=O)N=C2SC(c3ccncc3)=NN12 was read as B2AR ag -8, MEKK2wt PB1 HTS 67, MEKK2mut PB1 HTS -10, MEKK3 PB1 HTS 70*[inhibitor], GRK2 aptamer HTS 5, MEKK2wt confirm 101, MEKK2mut-MEK5 2 and MEKK3-MEK5 inh 101.
`CCOc1ccc(Nc2cc(C)nc3c(C)cccc23)cc1` gave B2AR ag -5, MEKK2wt PB1 HTS 114, MEKK2mut PB1 HTS 5, MEKK3 PB1 HTS 103 and GRK2 aptamer HTS 0.
For O=C(N/N=C/c1ccsc1)c1cc2ccccc2o1 the results were B2AR ag 4, MEKK2wt PB1 HTS 102, MEKK2mut PB1 HTS 3, MEKK3 PB1 HTS 102 and GRK2 aptamer HTS 0.
`CC(NCc1cc(Br)ccc1OCC(N)=O)C12CC3CC(CC(C3)C1)C2` (configuration not stated) gave B2AR ag 6, MEKK2wt PB1 HTS 118, MEKK2mut PB1 HTS 11, MEKK3 PB1 HTS 106 and GRK2 aptamer HTS 0.
`Cn1c(=O)n(C)c2cc(S(=O)(=O)NCc3ccccc3)ccc21` gave B2AR ag 11, MEKK2wt PB1 HTS 103, MEKK2mut PB1 HTS 5, MEKK3 PB1 HTS 103 and GRK2 aptamer HTS 2.
Cc1ccccc1NC(=O)COc1nsnc1N1CCOCC1 was read as B2AR ag -6, MEKK2wt PB1 HTS 2.0*[inhibitor], MEKK2mut PB1 HTS -16, MEKK3 PB1 HTS 2.0*[inhibitor], GRK2 aptamer HTS 0, MEKK2wt confirm 101, MEKK2mut-MEK5 -1 and MEKK3-MEK5 inh 98.
COc1cccc(/C=N/NC(=O)CCc2n[nH]c(=O)[nH]c2=O)c1O was read as B2AR ag 17, MEKK2wt PB1 HTS 103, MEKK2mut PB1 HTS 0, MEKK3 PB1 HTS 128*, GRK2 aptamer HTS 1, MEKK2wt confirm 109, MEKK2mut-MEK5 5 and MEKK3-MEK5 inh 103.
CCc1nc(N2CCN(C(=O)CCl)CC2)c2c3c(sc2n1)CC(C)CC3 (configuration not stated) was read as B2AR ag 3, MEKK2wt PB1 HTS 153*, MEKK2mut PB1 HTS 39*, MEKK3 PB1 HTS 111, GRK2 aptamer HTS 0, MEKK2wt confirm 141, MEKK2mut-MEK5 25 and MEKK3-MEK5 inh 100.
For CC(C)(C)S(=O)(=O)c1cnc(-c2ccccn2)nc1N the results were B2AR ag -1, MEKK2wt PB1 HTS 93, MEKK2mut PB1 HTS -12, MEKK3 PB1 HTS 92 and GRK2 aptamer HTS 0.
For NNc1nc2ccc(Cl)cc2s1 the results were B2AR ag 8, MEKK2wt PB1 HTS 105, MEKK2mut PB1 HTS 0, MEKK3 PB1 HTS 132*, GRK2 aptamer HTS 1, MEKK2wt confirm 106, MEKK2mut-MEK5 0 and MEKK3-MEK5 inh 103.
For Cc1cccc(N(C)S(=O)(=O)c2csc(C(N)=O)c2)c1 the results were B2AR ag -2, MEKK2wt PB1 HTS 98, MEKK2mut PB1 HTS -1, MEKK3 PB1 HTS 98 and GRK2 aptamer HTS 0.
For CCc1cc[n+](CC(=O)Nc2ccc(Cl)cc2Cl)cc1 the results were B2AR ag -3, MEKK2wt PB1 HTS 4.0*[inhibitor], MEKK2mut PB1 HTS -4, MEKK3 PB1 HTS 3.0*[inhibitor], GRK2 aptamer HTS 2, MEKK2wt confirm 108, MEKK2mut-MEK5 4 and MEKK3-MEK5 inh 101.
`CCCCNCC(=O)Nc1sc(C)c(C)c1C(=O)OCC` gave B2AR ag -5, MEKK2wt PB1 HTS 102, MEKK2mut PB1 HTS -2, MEKK3 PB1 HTS 79*[inhibitor], GRK2 aptamer HTS 2, MEKK2wt confirm 108, MEKK2mut-MEK5 8 and MEKK3-MEK5 inh 108.
Screening CSc1ncc(Cl)c(C(=O)Nc2ccccc2Br)n1 returned B2AR ag -6, MEKK2wt PB1 HTS 103, MEKK2mut PB1 HTS -10, MEKK3 PB1 HTS 96 and GRK2 aptamer HTS 0.
`CC1=CC(C)(C)N(C(=O)c2ccccc2)c2ccccc21` gave B2AR ag 5, MEKK2wt PB1 HTS 97, MEKK2mut PB1 HTS -1, MEKK3 PB1 HTS 103 and GRK2 aptamer HTS 1.
For CC(C)CCN1C(=O)c2ccc(C(=O)Nc3ccccn3)cc2C1=O the results were B2AR ag 7, MEKK2wt PB1 HTS 110, MEKK2mut PB1 HTS 10, MEKK3 PB1 HTS 109 and GRK2 aptamer HTS 2.
CC(C)c1cc(C(=O)Nc2cc(Br)ccc2O)no1 was read as B2AR ag 2, MEKK2wt PB1 HTS 94, MEKK2mut PB1 HTS -4, MEKK3 PB1 HTS 96 and GRK2 aptamer HTS 2.
Screening CN(C)C(=O)c1ccc(Oc2ccc(C(=O)N(C)C)cc2)cc1 returned B2AR ag -7, MEKK2wt PB1 HTS 75, MEKK2mut PB1 HTS -14, MEKK3 PB1 HTS 66*[inhibitor], GRK2 aptamer HTS 0, MEKK2wt confirm 100, MEKK2mut-MEK5 -1 and MEKK3-MEK5 inh 100.
Cc1cc(NS(=O)(=O)c2ccc(NC(=O)CCCOc3ccccc3C)cc2)no1 was read as B2AR ag 2, MEKK2wt PB1 HTS 96, MEKK2mut PB1 HTS 0, MEKK3 PB1 HTS 101 and GRK2 aptamer HTS 0.
Screening Cc1cc(-n2c(C)cc(C(=O)CN3C(=O)C(=O)N(C)C3=O)c2C)no1 returned B2AR ag 5 and GRK2 aptamer HTS 0.
Screening COCc1ccc(C(=O)N(C)C2CCCN(Cc3ccccc3F)C2)o1 (configuration not stated) returned B2AR ag 2, MEKK2wt PB1 HTS 101, MEKK2mut PB1 HTS 3, MEKK3 PB1 HTS 103 and GRK2 aptamer HTS 0.
`Brc1ccc(-c2nc3ncccn3c2NC2CCCCC2)o1` gave B2AR ag 3, MEKK2wt PB1 HTS 123, MEKK2mut PB1 HTS 8, MEKK3 PB1 HTS 129*, GRK2 aptamer HTS 0, MEKK2wt confirm 101, MEKK2mut-MEK5 4 and MEKK3-MEK5 inh 102.
